Sampled rows, rich in hits. Any-hit rate of the full collection: about 19%.
KB-V1 MDR tox: KB-V1 MDR subline cytotoxicity; KB-V1 MDR cells viability, CellTiter-Glo, 72 h; Potency, µM (titrated, usually from 46.1 µM), actives largely listed as cytotoxic; actives 3.4% (n = 400,000); AID 1347076; also: nearly all actives have a fitted effect of over 60% in size
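Cells of the MDR subline KB-V1 are plated, dosed with compound at multiple concentrations, and incubated 72 h at 37 degrees C; CellTiter-Glo is then added and luminescence read after 10 min.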
HT1080NT lethal: kills 2HG-producing HT-1080-NT fibrosarcoma cells; HT-1080-NT fibrosarcoma viability, CellTiter-Glo ATP luminescence, 48 h; Potency, µM (titrated, usually from 46.1 µM), for the others: at the top dose activity, negative = less viability, actives largely listed as cytotoxic; actives 1.6% (n = 360,000); AID 686970;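 also: NT is the 2HG producing partner of a matched IDH1 knockdown line; 0% = DMSO-treated cells and -100% = media-only wells without cells; nearly all actives have a fitted effect of over 55% in size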
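HT-1080-NT; 750 cells/well; 5% FBS RPMI; 48 h compound, 37 degrees C; CellTiter-Glo luminescence; curve fitting and curve-class assignment.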
HT1080 IDH1KD tx: HT-1080 IDH1 knockdown cell toxicity (counter line); AID 686971; HT-1080 IDH1 knockdown viability, ATP luminescence, 48 h; actives 2% (n = 360,000); Potency, µM (titrated, usually from 46.1 µM), for the others: at the top dose activity, negative = toxicity, usual class: cytotoxic;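 also: 0% = DMSO wells and -100% = cell-free medium wells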
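In this qHTS, HT-1080 cells depleted of IDH1 are exposed for 48 h at 37 °C to compound titrations. Toxicity is scored from CellTiter-Glo luminescence, with DMSO as full viability and medium alone as none.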
DT40 TDP1 CPT: DT40-hTDP1 cell growth loss with CPT; Potency, µM (highest dose often 46.2 µM), for the others: top-dose activity change, negative = growth inhibition, actives largely listed as inhibitors; actives 12% (n = 420,000); chicken DT40 Tdp1-/-;hTDP1 cells + 20 nM CPT, ATP luminescence, 48 h; AID 686979; also: nearly all actives have a fitted effect of over 55% in size
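Cell growth measured by CellTiter-Glo luminescence after a minimum 48 h, 37 C compound exposure with 20 nM CPT in Tdp1-knockout DT40 cells stably expressing hTDP1, seeded 400/well; qHTS titration format.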
KB-3-1 cytotox: KB-3-1 parental cell cytotoxicity. KB-3-1 viability, CellTiter-Glo ATP luminescence, 72 h. Potency, µM (series often up to 46.1 µM), most hits filed as cytotoxic. actives 1.4% (n = 400,000). AID 1347075; also: nearly all actives have a fitted effect of over 60% in size
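Luminescent ATP read-out (CellTiter-Glo) measures survival of drug-naive KB-3-1 cells after 72 h compound exposure at 37 °C. Titration series was screened from lowest to highest concentration, with DMSO vehicle plates as background controls.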
DT40 TDP1 no CPT: qHTS for Inhibitors of human tyrosyl-DNA phosphodiesterase 1 (TDP1): qHTS in cells in absence of CPT. AID 686978, 2013. DT40 Tdp1-/- hTDP1 cells, no CPT, ATP luminescence, 48 h. actives 15% (n = 420,000). Potency, µM (top dose mostly 46.2 µM), for the others: at the highest dose activity change, negative = growth inhibition, most hits filed as inhibitors; also: nearly all actives have a fitted effect of over 55% in size
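Chicken DT40 Tdp1-/- cells stably complemented with human TDP1 were seeded at 400 cells/well with DMSO in place of 20 nM camptothecin. After compound pinning, cells grew at least 48 hr at 37 °C; viability read by CellTiter-Glo luminescence.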
Active calls of the source: *; i = inactive; ? = inconclusive; · = not tested or not shown; [ ] = remark or other dose. Calls follow the shape of the dose curve; as a rule, active = well fitted curve in the direction sought with a large enough effect; inconclusive = small, poorly fitted or top-dose-only effect, or another doubt; inactive = no such curve, though single readings can be large; an effect the other way counts as inactive or inconclusive. Unless noted, % is scaled to controls: 0 for no effect and ±100 for the full control effect; potency is read from the fitted curve at half-maximal effect.

SMILES	KB-V1 MDR tox	HT1080NT lethal	HT1080 IDH1KD tx	DT40 TDP1 CPT	KB-3-1 cytotox	DT40 TDP1 no CPT
O=C(NNC(=O)C12CC3CC(CC(C3)C1)C2)c1ccccc1[N+](=O)[O-]	i	-2%	0%	-3%	i	-10%
C#CCSc1nc(=O)c2cccnc2n1-c1ccc(C)cc1	i	-3%	-2%	5.2µM*	i	5.8µM*
NC1=NC(c2cccc(Cl)c2)N(CCc2ccc(F)cc2)C(N)=N1 (configuration not stated)	i	?	?	?	?	23µM*
O=C(CCC1N=C2c3ccccc3N=C(SCc3ccccc3Cl)N2C1=O)N1CCN(c2ccccc2)CC1 (configuration not stated)	i	·	·	?	i	21µM*
COc1ccccc1Cc1nc2ccccc2nc1SCC(=O)N1CCN(c2ccccc2)CC1	i	·	·	21µM*	i	23µM*
C=CCn1c(=S)[nH]c2sc3c(c2c1=O)CCC3	i	7.1µM*	?	?	i	?
CCOC(=O)C1CCCN(CCC(=O)Nc2c(C(=O)OC)[nH]c3cc(OC)ccc23)C1 (configuration not stated)	i	6%	2%	1%	i	-8%
CC(C)(C)C(=O)Nc1ccc(-c2nc3ccc(NC(=O)C(C)(C)C)cc3[nH]2)cc1	·	·	·	0.65µM*	·	1.2µM*
CSc1cccc(NC(N)=S)c1	i	1%	19%	-24%	i	?
COc1ccc(OC)c(NC(=O)c2cc3c(=O)oc4ccccc4c3s2)c1	?	·	·	-3%	i	-6%
CN(C(=O)c1ccccc1-c1ccccc1C(=O)O)c1ccccc1	i	-1%	1%	9%	i	-3%
O=C1c2ccccc2CN2C(=O)c3ccccc3CN12	i	-6%	7%	-15%	i	-9%
Cc1cccc(-n2c(SCC(=O)c3c(N)n(C4CC4)c(=O)[nH]c3=O)nnc2N2CCOCC2)c1	?	8%	5%	-6%	i	-20%
COc1ccccc1NC(=O)CSC1=Nc2ccccc2C2=NC(CCC(=O)NCCc3ccccc3)C(=O)N12 (configuration not stated)	i	·	·	?	i	23µM*
Cc1ccc(-n2c(SCc3nc(-c4ccccc4C)no3)nnc2-c2ccncc2)cc1C	i	·	·	23µM*	i	21µM*
CCCN(C(=O)Cn1c(=O)oc2cc(Cl)ccc21)c1ccc(C(C)C)cc1	i	·	·	21µM*	i	?
COc1ccc(CNC(=O)c2ccc(N3CCCC3)c(NC(=O)NCc3ccc(C)cc3)c2)cc1	i	·	·	16µM*	?	?
COc1ccc(-c2cc(C(F)(F)F)nc(SCC(=O)N3CC(C)OC(C)C3)n2)cc1OC (configuration not stated)	?	0%	-1%	-17%	i	1%
COc1ccc2nc(Nc3ccccc3OC)sc2c1	?	?	?	?	i	21µM*
O=C(c1ccccc1)c1cc2c(cc1[N+](=O)[O-])OCCO2	i	-19%	-13%	6%	i	-15%
CCOc1ccc(C2=NC(c3cccs3)=Nc3ccc(C(C)C)cc3N2)cc1	i	·	·	?	i	?
CC1(C(=O)O)CCC(C(=O)Nc2ccc(S(N)(=O)=O)cc2)C1(C)C (configuration not stated)	i	5%	3%	-9%	i	-3%
CC1(NC(=O)c2cc(Cl)nc3ccccc23)CCS(=O)(=O)C1 (configuration not stated)	?	5%	5%	2%	i	11%
CCOc1ccc(C(=O)Nc2cc(NC(=O)c3ccc(OCC)c(Cl)c3)cc(C(=O)O)c2)cc1Cl	i	1%	15%	2.1µM*	i	-17%
CN(c1ccccc1)S(=O)(=O)c1ccc(C(=O)Nc2ccncc2)cc1	?	-10%	-11%	?	i	15µM*
SMILES	KB-V1 MDR tox	HT1080NT lethal	HT1080 IDH1KD tx	DT40 TDP1 CPT	KB-3-1 cytotox	DT40 TDP1 no CPT
C[C@H](CO)N1C[C@H](C)[C@@H](CN(C)C(=O)Nc2ccc3c(c2)OCO3)Oc2ccc(NS(=O)(=O)c3cn(C)cn3)cc2C1=O	i	14%	16%	-2%	i	0%
Cc1nn(-c2ccccc2)c(OC(=O)C(C)(C)C)c1Sc1ccccc1	·	·	·	-22%	·	-20%
Cc1ccc(N2C(=O)CSC23C(=O)N(CC(=O)NC2CCCCC2)c2ccccc23)cc1C (configuration not stated)	i	·	·	-17%	i	?
CC(=O)C1=C(O)C(=O)N(c2ccccn2)C1c1ccccc1[N+](=O)[O-] (configuration not stated)	i	11%	1%	?	i	16µM*
COC(=O)c1ccc(C(=O)NC2CCSc3ccccc32)cc1 (configuration not stated)	i	0%	0%	-6%	i	0%
O=C(OCC(=O)N(Cc1ccccc1)Cc1ccccc1)c1ccccc1O	i	-3%[9.24 µM]	3%	18µM*	i	?
CC1(C)SC(=S)N(NC(=O)Nc2cccc3ccccc23)C1N(O)C(=O)Nc1ccccc1 (configuration not stated)	?	?	?	?	?	16µM*
CCOC(=O)Cn1cnc2onc(-c3ccc(F)cc3)c2c1=O	i	·	·	-2%	i	0%
Cc1cccc([C@@H]2[C@@H]3C(=O)N(Cc4ccccc4)C(=O)[C@@H]3[C@]3(Cc4ccccc4)C(=O)N(c4cccc(F)c4)C(=O)N23)c1	i	0%	-2%	-2%	i	-16%
CCOc1ccc(NC(=O)CN(C)C(=O)c2c(C)nn(Cc3ccccc3Cl)c2C)cc1OCC	i	8%	-3%	-20%	i	-1%
CC(C)(C)c1ccccc1NC(=O)Nc1nc(C(N)Cc2ccc(F)cc2)cs1 (configuration not stated)	i	?	?	?	i	21µM*

From PubChem BioAssay
